Results as given in PubChem BioAssay (NCI).
This is part of a sample that, as a whole, favours compounds with a hit. Of some 83,000 tested, about 20% had one in any assay.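 Treatment: one concentration, 48 hours, 96-well format. Scoring: percent growth, with anything below 10 considered active.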 Unmarked numbers belong to inactive results. Active and inactive are the calls of the source.

These compounds were tested on IGROV1 ovarian (assay: NCI-60 one-dose screen, 48 h (100 = growth as untreated, 0 = no growth, -100 = all killed)). Details: 10 µM unless noted.
Experimental: Growth inhibition of the IGROV1 human tumor cell line is measured as a screen for anti-cancer activity. Cells are grown in 96 well plates and exposed to the test compound for 48 hours. Compounds are tested at a single concentration, which is 10^-5 M for most compounds. The reported endpoint is percent growth (GI% or GIPRCNT), where numbers from 0 - 100% represent growth inhibition, and numbers from -100% - 0 represent cell death. For example, a value of 40 represents 60% growth inhibition. A value of 0 means no net growth occurred over the course of the experiment. A value of -40 indicates 40% of cells at the beginning of the experiment died by the end of the experiment. A value of -100 means all cells are dead at the end of the experiment.
NCI-60 Human Tumor Cell Lines Screen was performed using the standard one-dose NCI protocol, which is described in more detail at https://dtp.cancer.gov/discovery_development/nci-60/default.htm.
Compounds with GIPRCNT values below 10 were considered active. Activity score was based on GIPRCNT using the following formula: […]
Score is 0 for GIPRCNT values of 100 or above, 50 for GIPRCNT values of 0, and 100 for GIPRCNT values of -100.
Compound `Clc1ccc(Cc2nc3ccccc3s2)cc1` has a growth of 91.7%. For `COc1cc(NCc2ccc3nc(N)nc(N)c3c2C)cc(OC)c1OC` (tested in a mixture with another compound), the growth was -10.2% (active). `CN(C)c1ccc(/C=C/c2cc[n+](C)c(/C=C/c3ccc(N(C)C)cc3)c2)cc1` showed a growth of 11%. With `CN(C)CC(C)(CN(C)C)C(=O)/C=C/c1c(Cl)cccc1Cl` the growth was 73.6%. `COc1ccc(/C=C2/C(=O)ON=C2C)cc1` showed a growth of 115%. `N#Cc1c2ccccc2nc2ccccc12` gave a growth of 108%. `Cc1cc(N/N=C/c2ccccn2)nc2ccccc12` was tested, and the growth was 2.45% (active). `CCOc1cc(F)c([N+](=O)[O-])cc1[N+](=O)[O-]` gave a growth of 91.9%. `CCCCCCCCCCCCNCCCc1ccccc1` showed a growth of 75.4%. In the case of `O=C(O)c1ccc2c(c1)C(=O)c1ccccc1C2=O`, the growth is reported as 116%. With `Cc1ccc2c(c1)sc(-c1ccc(N(C)C)cc1)[n+]2C` the growth was 8.14% (active). For `CC(C)=CCCC(C)C1=C(O)C(=O)C(C)=CC1=O` (stereo not given), the growth was -75.7% (active). For `CC(=O)c1c(O)c(C)c(O)c2c1OC1=CC(=O)C(C(C)=O)C(=O)C12C` (stereo not given), the growth was 69.9%. `Cn1c(-c2ccccc2)c(/C=C/C2=[N+](C)c3ccccc3C2(C)C)c2ccccc21` was tested, and the growth was 33.9%. Work on `N=C(N)Sc1cccc[n+]1[O-]` yielded a growth of 46.5%. `COC(=O)c1cc([N+](=O)[O-])cc([N+](=O)[O-])c1Cl` gave a growth of 95.7%. `O=C1C=CC(=O)N1C1CCCCCCCCCCC1` showed a growth of 80.3%. `Clc1ccc(-n2ncc3c(NCCCN4CCOCC4)ncnc32)cc1` gave a growth of 103%. `O=C(O)c1cccc2cccc(-c3c4ccc(=O)c(O)c-4oc4c(O)c(O)ccc34)c12` was tested, and the growth was 101%. For `O=C(c1ccccc1)C(Br)[N+](=O)[O-]` (stereo not given), the growth was 103%. Compound `OC(Cc1cc(CC(O)(C(F)(F)F)C(F)(F)F)nc(CC(O)(C(F)(F)F)C(F)(F)F)c1)(C(F)(F)F)C(F)(F)F` has a growth of 20.4%. In the case of `CSc1nc(C)c(C(=O)CCN2CCN(c3ccccn3)CC2)s1`, the growth is reported as 119%. `Cc1cc(C(N)=O)cc(C)c1C(=O)OCCCl` gave a growth of 111%. `COc1cc(/C=C/c2ccnc3ccccc23)cc(OC)c1OC` showed a growth of 59.1%. `Nc1nc2ncc(CNc3ccc(C(=O)NC(CCC(=O)NC(CCC(=O)NC(CCC(=O)NC(CCC(=O)NC(CCC(=O)O)C(=O)O)C(=O)O)C(=O)O)C(=O)O)C(=O)O)cc3)nc2c(=O)[nH]1` (stereo not given) was tested, and the growth was 103%. `c1ccc(-c2cccc(-c3ccccn3)n2)nc1` showed a growth of 19.3%. `CC(/C=N/NC(N)=S)Cc1ccc(C(C)C)cc1` (stereo not given) gave a growth of 25.7%. For `CC1=CC(=O)C=CC1(C)C(Cl)(Cl)Cl` (stereo not given), the growth was 100%. Work on `CC(=O)c1ccc2c(c1)CCc1ccccc1-2` yielded a growth of 119%. `CCOC(=O)c1c(C)[nH]c2ccc(O)cc12` was tested, and the growth was 103%. Compound `CCOC(=O)C1=C(C(=O)c2ccccc2)C(c2cccc([N+](=O)[O-])c2)C(C(=O)c2ccccc2)=C(C(=O)OCC)N1` has a growth of 97.5%. `c1ccc2sc(SSN3CC4CCC(CC4)C3)nc2c1` gave a growth of 14.6%. Compound `CCN1CCCC(Nc2cc(C)nc(/N=C(/N)Nc3ccc(Cl)c(Cl)c3)n2)C1` (stereo not given) has a growth of 14.5%. For `CCC(C)(O)Cc1ccc(Cl)cc1` (stereo not given), the growth was 114%. `O=C1CSC(=S)N1Cc1cccnc1` showed a growth of 114%. `CCSc1nc2ccccc2o1` gave a growth of 90.1%. `CCCCCCCCCCCCCCCCCC[S+](C)CC` (stereo not given) was tested, and the growth was -34.2% (active). `Cc1cc(=O)oc2cc(O)cc(O)c12` gave a growth of 108%. For `CN=C(N)N/N=C(\c1ccccc1)c1ccc(Br)cc1`, the growth was -7.13% (active). Compound `O=C(C[P+](c1ccccc1)(c1ccccc1)c1ccccc1)c1ccccc1` has a growth of 89.5%.
